Source: PubChem BioAssay (NCATS)
Several values for one entry are separate records, joined by “and”; a condition that tells them apart may be missing. Equal entries are not always repeated. Records with an inconclusive call do not appear. Entries that show only a call come without a potency. Some structures have more than one record in an assay (separate samples or runs), and their calls can disagree. Activity calls are given as the source filed them. Calls follow the shape of the dose curve; as a rule, active = well fitted curve in the direction sought with a large enough effect; inconclusive = small, poorly fitted or top-dose-only effect, or another doubt; inactive = no such curve, though single readings can be large; an effect the other way counts as inactive or inconclusive.

How the values were obtained:
[1] = target: Glutathione peroxidase 1 (Homo sapiens) (UniProt P07203); test: Primary qHTS Assay for Inhibitors of Recombinant Selenoprotein Glutathione Peroxidase 1 (GPX1) (AID 1845191); also: nearly all actives have a fitted effect of over 65% in size; also: potency is read from the fitted curve at half-maximal effect
Outline: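 10 nM GPX1 + cpd, 30 min RT; start w/ 1 mM GSH, 0.5 mM cumene hydroperoxide, 0.5 mM NADPH, 100 nM GR, 0.01% BSA; buffer 50 mM Tris-HCl pH 7.5, 2 mM EDTA, 150 mM NaCl; Fl 340/450, 0 & 15 min.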

[2] = target: Phospholipid hydroperoxide glutathione peroxidase GPX4 (Homo sapiens) (UniProt P36969); test: Primary qHTS Assay for Inhibitors of Recombinant Selenoprotein Glutathione Peroxidase 4 (GPX4) (AID 1845192); also: nearly all actives have a fitted effect of over 65% in size; also: potency is read from the fitted curve at half-maximal effect; as to activity change, negative = inhibition: series mostly up to about 50 µM
Outline: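 NADPH consumption, followed by fluorescence at 340/450 nm between 0 and 15 min, reports GPX4 activity via coupled glutathione reductase (100 nM). Enzyme 200 nM was pre-exposed to compound 30 min; 0.5 mM cumene hydroperoxide and 1 mM GSH served as substrates.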

[3] = target: Luciferin 4-monooxygenase (Photinus pyralis) (UniProt P08659); test: Primary firefly luciferase (FLuc) qHTS assay for identification of artifact compounds. (AID 1845220); also: nearly all actives have a fitted effect of over 60% in size; also: potency is read from the fitted curve at half-maximal effect; as to activity change, negative = inhibition: series mostly up to about 54 µM
Outline: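 Compounds sat 15 min at room temperature with 10 uM luciferin and 10 uM ATP (pH 7.6 Tris acetate). Firefly luciferase (10 nM final) was then added, and luminescence was read 5 min later. Data normalized to no-enzyme and DMSO controls were Hill-fitted.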

[4] = Primary fluorescence-based thiol-reactive (MSTI) qHTS assay for identification of artifact compounds. (AID 1845221); also: nearly all actives have a fitted effect of over 65% in size; also: potency is read from the fitted curve at half-maximal effect;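 as to activity change, negative = thiol reactive: series mostly up to about 54 µM; thiol-reactive compounds lower the probe fluorescence signal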
Outline: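 Probe: MSTI 4 uM, PBS pH 7.4, 2% DMSO. Incubation 1 h, RT, light-protected. Readout fluorescence 525/598 nm.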

[5] = tested on: Nanoluciferase (engineered Oplophorus gracilirostris luciferase); test: Primary Nanoluciferase (NLuc) qHTS assay for identification of artifact compounds. (AID 1845222); also: series mostly up to about 54 µM
Outline: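 Luminescence from secreted NLuc (filtered, 1:55-diluted S16 cell medium) read 5 min after Nano-Glo substrate; compounds preincubated 15 min, RT. Hill fits of inhibition normalized to DMSO and no-enzyme.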

[6] = Primary redox qHTS assay for identification of artifact compounds. (AID 1845223)
Outline: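 Amplex Red (25 uM) and HRP (250 mU/mL) in HBSS, with compounds for 15 min, then 250 uM DTT for 30 min, room temperature, dark. Fluorescence 525/598 nm read; normalized to DMSO and 10 uM DA3003; Hill fit.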

Sequence of Glutathione peroxidase 1 (Homo sapiens) (P07203 whole entry, looked up): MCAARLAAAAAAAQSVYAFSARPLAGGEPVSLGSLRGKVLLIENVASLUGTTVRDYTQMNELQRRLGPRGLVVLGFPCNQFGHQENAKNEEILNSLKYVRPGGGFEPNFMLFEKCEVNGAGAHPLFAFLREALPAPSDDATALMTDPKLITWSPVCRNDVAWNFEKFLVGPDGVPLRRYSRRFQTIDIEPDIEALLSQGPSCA
Sequence of Phospholipid hydroperoxide glutathione peroxidase GPX4 (Homo sapiens) (P36969 whole entry, looked up): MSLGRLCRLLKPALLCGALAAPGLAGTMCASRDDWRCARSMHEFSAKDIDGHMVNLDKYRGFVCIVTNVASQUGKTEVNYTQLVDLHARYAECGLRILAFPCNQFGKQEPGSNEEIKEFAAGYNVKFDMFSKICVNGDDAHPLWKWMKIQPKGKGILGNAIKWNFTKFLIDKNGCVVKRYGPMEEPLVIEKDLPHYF

| Compound | outcome [1] | activity change, negative = inhibition [2] | outcome [3] | activity change, negative = thiol reactive [4] | activity, negative = inhibition [5] | redox activity (% of DA3003) [6] | Potency [1] | Potency [2] | Potency [3] | Potency [4] | Potency [5] | Potency [6] |
| --- | --- | --- | --- | --- | --- | --- | --- | --- | --- | --- | --- | --- |
| C[C@@H]1O[C@@H](O[C@H]2[C@@H](OC(=O)[C@]34CCC(C)(C)CC3C3=CCC5[C@@]6(C)C[C@H](O)[C@H](O[C@@H]7O[C@H](CO)[C@@H](O)[C@H](O)[C@H]7O[C@@H]7OC[C@@H](O)[C@H](O)[C@H]7O)[C@@](C)(C(=O)O)C6CC[C@@]5(C)[C@]3(C)CC4)OC[C@H](O)[C@@H]2O)[C@H](O)[C@H](O)[C@H]1O[C@@H]1OC[C@@H](O)[C@H](O)[C@H]1O (some centres not stated) | inactive [at 9.52 µM] | 1.61% [at 9.73 µM] (inactive) | inactive [at 11.6 µM] | 151% [at 11.5 µM] (inactive) | 3.4% [at 11.6 µM] (inactive) | 18.4% [at 11.5 µM] (inactive) | – | – | – | – | – | – |
| COc1ccc(C2(N(C)C(=O)c3ccc(NC(=O)c4ccco4)cc3)CCOCC2)cc1 | – | – | – | – | – | – | inactive | inactive | inactive | inactive | inactive | inactive |
| Cc1cccc(-c2[nH]ncc2-c2ccnc3ccccc23)n1 | – | – | – | – | – | – | inactive | inactive | inactive | inactive | inactive | inactive |
| Cc1csc2c(N[C@@H](C)CN3CCN(S(=O)(=O)c4ccc(Cl)c(Cl)c4)CC3)ncnc12 | – | – | – | – | – | – | inactive | inactive | inactive | inactive | inactive | inactive |
| Nc1nc(O)c(C2=C3C(=Nc4ccccc43)C(=O)NCC2)[nH]1 | – | – | – | – | – | – | inactive | inactive | inactive | inactive | inactive | inactive |
| CC1OC(=O)C[C@@H]2C(C(=O)O)=CO[C@@H](O[C@H]3O[C@H](CO)[C@@H](O)[C@H](O)[C@H]3O)[C@H]12 (some centres not stated) | – | – | – | – | – | – | inactive | inactive | inactive | inactive | inactive | inactive |
| CN(C)C(=O)COC(=O)c1cc(-c2ccc(C3CCNCC3)cc2)c2ccc(-c3ccc(C(F)(F)F)cc3)cc2c1 | – | – | – | – | – | – | inactive | inactive | inactive | inactive | inactive | inactive |
| CC(=O)C=C=C1C(C)(C)CC(O)CC1(C)O[C@@H]1O[C@H](CO[C@H]2OC[C@](O)(CO)[C@H]2O)[C@@H](O)[C@H](O)[C@H]1O (some centres not stated) | – | – | – | – | – | – | inactive | inactive | inactive | 5.19 µM (active) | inactive | inactive |
| Cc1cc(C(=O)Nc2cc(Oc3ccc4nc(NC(=O)C5CC5)cn4n3)ccc2C)n(C)n1 | – | – | – | – | – | – | inactive | 25.5 µM (active) | inactive | inactive | inactive | inactive |
| O=C(NCc1ccccc1-c1ccccc1C(=O)NCCc1ccccn1)OCc1ccccc1 | – | – | – | – | – | – | inactive | inactive | inactive | inactive | inactive | inactive |
| Cn1c(=O)c(F)c(Nc2ccc(I)cc2F)c2c(=O)n(CC(O)CO)cnc21 (configuration not stated) | – | – | – | – | – | – | inactive | inactive | inactive | inactive | inactive | inactive |
| COc1ccc(-c2cc3onc(-c4ccncc4)c3c(=O)n2C)cc1 | – | – | – | – | – | – | inactive | inactive | 1.9 µM (active) | inactive | inactive | inactive |
| C=CC(=O)Nc1cc(-n2c(=O)ccc3cnc4ccc(-c5ccc(NS(C)(=O)=O)cc5)cc4c32)ccc1C | – | – | – | – | – | – | inactive | inactive | inactive | inactive | inactive | inactive |
| O=C(Nc1ccccc1)N1CCC(Cc2cnc3ccccc3c2)CC1 | – | – | – | – | – | – | inactive | inactive | inactive | inactive | inactive | inactive |
| C=C1C(=O)O[C@@H]2[C@H]3C(C)=CC(=O)C3=C(C)CC[C@@H]12 | – | – | – | – | – | – | inactive | inactive | inactive | inactive | inactive | inactive |
| O=C(c1ccccn1)N(Cc1cccs1)C1(C(=O)NC2CCCCC2)CCCCC1 | – | – | – | – | – | – | inactive | inactive | inactive | inactive | inactive | inactive |
| COc1cc(F)c(C(C)C)cc1-c1ccc(C(F)(F)F)cc1CN1C(=O)OC(c2cc(C(F)(F)F)cc(C(F)(F)F)c2)C1C (configuration not stated) | – | – | – | – | – | – | inactive | inactive | inactive | inactive | inactive | inactive |
| Cn1cc(-c2ccc3c(c2)CCN3C(=O)Cc2cccc(C(F)(F)F)c2)c2c(N)ncnc21 | – | – | – | – | – | – | inactive and 18.3 µM (active) | inactive | inactive | 29.9 µM (active) | inactive | inactive |
| CC12CCC3C1C(c1c(cc(O)c(C(=O)c4ccccc4)c1O)O2)C3(C)C (configuration not stated) | – | – | – | – | – | – | inactive | inactive | inactive | inactive | inactive | inactive |
| C[C@@H]1CC[C@]2(C(=O)O)CC[C@]3(C)C(=CCC4[C@@]5(C)CC[C@H](O)[C@](C)(C(=O)O)C5CC[C@]43C)C2[C@]1(C)O (some centres not stated) | – | – | – | – | – | – | inactive | inactive | inactive | inactive | inactive | inactive |
| COCCCNC(=O)c1ccc(Cn2c(=O)c3ccccc3n(Cc3ccc(C(C)C)cc3)c2=O)cc1 | – | – | – | – | – | – | inactive | inactive | inactive | inactive | inactive | inactive |
| C=C(C=O)[C@]1(O)C[C@@]2(C)C(=CC1=O)C=C[C@H](OC(=O)/C=C/C=C/[C@H](C)CC)[C@@H]2C | – | – | – | – | – | – | inactive | inactive | inactive | inactive | inactive | inactive |
